# CHT block = inhibitors of human choline transporter CHT; CHT-expressing cells, membrane potential dye, choline response; stronger effect = lower value; B-score at 10 µM; Q9GZV3; 310,000 compounds, 0.86% hits;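 active = B-score over 3 SD under the library average, and starting fluorescence ratio not unusually high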;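 note: choline stimulus applied at its EC90 after an EC20 pre-addition; B-score computed on integrated fluorescence ratio after choline addition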
# TMEM16A act = activators or potentiators of mouse TMEM16A chloride channel; Q8BHY3; HEK293 TMEM16A/YFP-H148Q/I152L, iodide quench fluorescence; stronger effect = lower value; B-score at 10 µM; 340,000 compounds, 0.3% hits; AID 623877;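 active = fluorescence-ratio B-score plate-corrected deviation score at least 3 library SD below zero, with starting fluorescence score within 5 deviations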;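 note: channel opened by trigger with iodide after compound preincubation; score built on the fluorescence ratio of max minus min over baseline; more negative score means more quench and so TMEM16A activation or potentiation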
# IDE act = activators of human insulin-degrading enzyme in cells | 340,000 compounds, 0.073% hits | activation, % at 5.96 µM | HEK cells, FAbeta-B cleavage, fluorescence polarization; 0% vehicle, 100% cell-free pure enzyme wells | P14735;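 active = activation above the mean of all tested compounds plus 3 SD, set per screening campaign, cut at about 17% in these data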
# Target sequence (P14735 whole entry, looked up): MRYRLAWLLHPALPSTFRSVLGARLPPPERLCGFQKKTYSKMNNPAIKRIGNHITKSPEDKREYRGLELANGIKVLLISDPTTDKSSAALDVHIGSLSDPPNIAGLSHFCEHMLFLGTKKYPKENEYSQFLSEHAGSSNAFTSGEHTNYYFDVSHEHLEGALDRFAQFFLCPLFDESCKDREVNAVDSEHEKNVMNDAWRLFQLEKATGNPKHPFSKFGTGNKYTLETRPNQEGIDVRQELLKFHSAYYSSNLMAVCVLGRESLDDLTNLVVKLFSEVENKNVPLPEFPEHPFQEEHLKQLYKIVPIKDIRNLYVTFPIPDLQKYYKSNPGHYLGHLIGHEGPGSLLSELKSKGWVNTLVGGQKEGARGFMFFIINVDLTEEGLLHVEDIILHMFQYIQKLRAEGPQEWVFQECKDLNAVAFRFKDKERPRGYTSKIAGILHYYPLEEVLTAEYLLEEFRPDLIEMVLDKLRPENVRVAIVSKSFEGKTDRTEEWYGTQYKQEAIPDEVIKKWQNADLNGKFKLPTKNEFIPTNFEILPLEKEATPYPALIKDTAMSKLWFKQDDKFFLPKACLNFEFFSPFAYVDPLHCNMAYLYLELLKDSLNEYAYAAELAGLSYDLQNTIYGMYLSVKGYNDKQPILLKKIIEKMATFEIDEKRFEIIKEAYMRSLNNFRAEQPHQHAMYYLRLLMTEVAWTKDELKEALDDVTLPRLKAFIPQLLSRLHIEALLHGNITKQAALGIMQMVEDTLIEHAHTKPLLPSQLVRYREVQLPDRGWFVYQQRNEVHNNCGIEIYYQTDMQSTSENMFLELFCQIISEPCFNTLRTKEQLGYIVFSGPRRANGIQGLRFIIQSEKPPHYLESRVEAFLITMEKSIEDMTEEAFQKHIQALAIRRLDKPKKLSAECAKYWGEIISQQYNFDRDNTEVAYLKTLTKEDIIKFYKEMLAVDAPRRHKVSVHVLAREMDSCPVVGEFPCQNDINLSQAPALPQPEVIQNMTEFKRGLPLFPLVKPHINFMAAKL
# IDE inh = inhibits human insulin-degrading enzyme in HEK cells; P14735; FAbetaB cleavage, fluorescence polarization; inhibition, % at 5.59 µM; 320,000 compounds, 0.41% hits; AID 434962;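 active = percent inhibition above the average of all tested compounds plus 3 SD, set per screening campaign, cut at about 16% in these data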;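 note: IDE supplied by intact live HEK cells; FP after avidin binding of uncleaved biotin substrate so inhibition keeps polarization high; 0% = DMSO wells and 100% = 60 µM reference IDE inhibitor Ii1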
# CHT allo act = allosteric activators of human choline transporter CHT; Q9GZV3; CHT-expressing cells, membrane potential dye, choline EC20; stronger effect = higher value; LV-AA mutant CHT in HEK293 cells; B-score at 10 µM; 310,000 compounds, 0.49% hits;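 active = initial fluorescence not abnormally high and integrated response B-score, plate-corrected, over 3 SD above library mean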
# TMEM16A inh = mouse TMEM16A channel inhibition, primary screen. Q8BHY3. HEK293 TMEM16A/YFP iodide influx fluorescence, ionomycin. normalized B-score (activity score, 25-100; higher = stronger inhibition) at 10 µM. 310,000 compounds, 1.2% hits. AID 588511;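 active = ratio plate-corrected score three or more library SD toward inhibition, starting fluorescence score within five deviations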;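 note: score derived from kinetic fluorescence span divided by baseline fluorescence per well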
# CHT block conf = confirmation of human choline transporter CHT inhibitors; shares compounds with CHT block; CHT-expressing cells, choline membrane potential dye; LV-to-AA substituted CHT, HEK293 cells; CHT activity remaining % of control (stronger effect = lower value), % at 10 µM; 2,400 compounds, 70% hits; AID 493221;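 active = choline transporter activity left, mean of duplicates at 10 µM, below buffer-only control mean minus 3 SD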;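 note: depolarization triggered by choline at its EC90 following an EC20 pre-addition; 0% = hemicholinium-3 full block and 100% = buffer-only control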
# HEK293 MPD ctr = counter-screen for CHT inhibitors: effect in parental HEK293 cells; membrane potential ratio readout (active if shifted either direction beyond buffer ±3SD; no single direction) at 10 µM; shares compounds with CHT block; membrane potential dye, choline response; active = decrease or increase beyond buffer ±3SD; 2,400 compounds, 4% hits;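 note: parental cells lack the transporter so any hit is non-specific; ratio is peak minus trough fluorescence over baseline after EC90 choline challenge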
# * marks the source's active call; other numbers are inactive results; i = inactive; / = no result shown. The list is not random: actives were taken first. Their share in the collection is about 2.7%.
SMILES,CHT block,TMEM16A act,IDE act,IDE inh,CHT allo act,TMEM16A inh,CHT block conf,HEK293 MPD ctr
CCc1noc(C)c1C(=O)N(CC)CC(=O)Nc1cc(Cl)ccc1C,/,i,3.6,-3.0,/,/,/,/
CC(=O)Nc1ccc(C(=O)Nc2ccc(S(=O)(=O)NCC3CCCO3)cc2)cc1 (centres undefined),i,i,2.0,-2.1,i,i,/,/
Cc1nn(-c2nnc(NCc3ccccc3)nn2)c(C)c1Br,-5.28*,i,-1.3,7.1,i,i,i,i
Cc1ccc2nc(SCC(=O)NCCCN3CCCC3=O)[nH]c2c1,/,i,3.5,-1.4,/,/,/,/
CC(C)NC[C@H](O)c1ccc(O)c(O)c1,i,i,2.2,1.7,i,i,39.0%*,i
O=C(O)CSc1cc(C(=O)c2ccccc2O)cn2c(=O)c3c(-c4ccccc4)csc3nc12,-7.02*,i,-4.5,5.7,i,i,30.5%*,i
O=C(Nc1c(C(=O)N2CCC(N3CCCCC3)CC2)oc2ccccc12)c1c(F)cccc1F,i,i,1.5,-0.4,i,i,/,/
O=C(O)c1cc([N+](=O)[O-])ccc1NCc1ccccc1Cl,-5.58*,i,0.9,7.3,i,i,i,i
CCCN(CCC)Cc1c(C(=O)N/N=C/C(C)=C\c2ccco2)nnn1-c1nonc1N,-5.26*,i,-3.7,1.8,i,i,60.3%*,i
CC(=O)c1sc(NC(=O)CN2C(=O)C3CCCCC3C2=O)nc1-c1ccccc1 (centres undefined),/,i,-1.4,1.9,/,/,/,/
CC(C)[C@H](NC(=O)c1ccco1)C(=O)OCC(=O)Nc1ccc(Cl)c(S(=O)(=O)N(C)C)c1,i,i,-0.8,-4.0,i,i,/,/
Cc1cc(C)c(NC(=O)c2ccc[n+](Cc3ccc([N+](=O)[O-])cc3)c2)c(C)c1,-10.3*,i,-0.5,2.7,i,i,10.8%*,i
Nc1nc(SCc2ccc(Cl)cc2Cl)c2ncn(C3OC(CO)C(O)C3O)c2n1 (centres undefined),/,i,3.4,/,/,/,/,/
CC1CCC(NC(=O)c2ccc(CS(=O)(=O)Cc3ccccc3F)o2)CC1 (centres undefined),-5.37*,i,0.1,0.6,i,i,41.0%*,i
O=C(COc1ccccc1)N1CCN(c2nnc(-c3ccccc3)c3ccccc23)CC1,-5.21*,i,1.3,9.0,i,i,i,i
CN(C)C1(CN=Cc2cc(Cl)cc([N+](=O)[O-])c2O)CCCCC1,-6.32*,i,-0.1,-5.3,i,i,36.4%*,i
COCCOC(=O)c1c(C)oc2ccc(NS(=O)(=O)c3ccc(C)cc3)cc12,i,i,1.0,8.8,i,i,/,/
Brc1ccc(C2=Nc3ccccc3C(c3ccncc3)=NN2)cc1,-10.8*,i,0.7,2.1,i,i,i,i
O=C(O)C(Cc1c[nH]c2ccccc12)NS(=O)(=O)c1cccc(Cl)c1Cl (centres undefined),i,i,1.4,1.7,i,i,/,/
O=C(CSCc1nc2ccccc2[nH]1)N1CCN(c2cccc(Cl)c2)CC1,i,i,5.3,-2.0,i,i,/,/
Cc1nn(CCc2nn[nH]n2)c2nc(C(F)(F)F)cc(C(F)(F)F)c12,i,i,1.4,5.0,i,i,/,/
O=[N+]([O-])c1cc(Br)cc(C=Nc2ccc3c(c2)OCO3)c1O,-7.99*,i,-0.2,0.2,i,i,31.9%*,i
CC(C)(C)C(=O)Oc1cccc(Nc2ncnc3ccccc23)c1,-5.01*,i,2.4,-2.9,i,25*,61.2%*,i
CC1CC1C(=O)Nc1ccc(S(=O)(=O)N2CCCCC2)cc1 (centres undefined),/,i,-1.5,/,/,/,/,/
Cc1cc(C)c2cc(C=O)c(Cl)nc2c1,-6.14*,i,-2.3,5.4,i,i,i,i
SMILES,CHT block,TMEM16A act,IDE act,IDE inh,CHT allo act,TMEM16A inh,CHT block conf,HEK293 MPD ctr
COC(=O)C1(CC2CC(c3cccc(Br)c3)=NO2)CCN(C(=O)OC(C)(C)C)CC1 (centres undefined),-4.99*,i,1.3,1.9,i,i,i,i
Cc1ccc(CNS(=O)(=O)c2cc3c(cc2C)NC(=O)CO3)cc1,i,i,6.0,5.9,i,i,/,/
O=C(COc1ccccc1)Nc1c(C(=O)N2CCC(N3CCCCC3)CC2)oc2ccccc12,-7.48*,i,-3.3,2.1,i,i,36.7%*,3.69*
CC1CN(c2nc3ccccc3nc2SCC(=O)Nc2cccc(C(F)(F)F)c2)CC(C)O1 (centres undefined),i,i,1.2,3.4,i,i,/,/
O=[N+]([O-])c1cccc(S(=O)(=O)Nc2ccc(Cc3ccncc3)cc2)c1,-6.13*,i,-3.2,10.7,i,i,58.9%*,i
COc1ccc(S(=O)(=O)NNc2nc(C)cc(C)n2)cc1[N+](=O)[O-],i,i,-1.0,-5.1,i,i,/,/
COc1ccc(-c2cn(Cc3ccc(C(N)=O)cc3)c(-c3ccncc3)n2)cc1,i,i,3.6,2.9,i,i,/,/
O=c1oc2ccccc2c(O)c1Cc1cc(Cl)c2cccnc2c1O,-7.33*,i,7.6,-0.5,i,i,68.5%*,i
C=CCNc1nc(SCC=C)nc2ccsc12,-8.45*,i,0.2,2.0,i,i,24.9%*,i
CC(NC(=O)c1cc([N+](=O)[O-])cc([N+](=O)[O-])c1)c1ccc(-n2ccnc2)cc1 (centres undefined),i,i,3.9,5.6,i,i,/,/
Cc1c(CCOC(=O)C23CC4CC(CC(C)(C4)C2)C3)sc[n+]1CC(=O)c1ccccc1,i,i,3.1,1.1,i,i,/,/
O=C(NNc1cc(Cl)cc(Cl)c1)c1cccs1,-6.13*,i,6.0,-3.0,i,i,42.9%*,i
O=C1NC(=O)/C(=C/c2ccccc2Oc2ccc(Cl)cc2)S1,i,i,-2.4,4.3,i,i,/,/
